# High-throughput results: PubChem, several laboratories
# Hits are enriched below; roughly 1.3% of the tested compounds scored in any of these assays.
# BCLXL inh: Bcl-xL (human) inhibition; Q07817; GST-Bcl-xL / FITC-Bim BH3 peptide fluorescence polarization; inhibition, % at 10.9 µM; actives 0.7% (n = 320,000); AID 2129;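 active means inhibition above the mean of all tested compounds plus 3 SD, cutoff set per campaign, cut at about 30% in these data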;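 further: 0% = DMSO wells and 100% = unlabeled Bim-BH3 peptide competitor; inhibitors lower millipolarization by displacing the labeled peptide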
# Target sequence (Q07817 whole entry, looked up): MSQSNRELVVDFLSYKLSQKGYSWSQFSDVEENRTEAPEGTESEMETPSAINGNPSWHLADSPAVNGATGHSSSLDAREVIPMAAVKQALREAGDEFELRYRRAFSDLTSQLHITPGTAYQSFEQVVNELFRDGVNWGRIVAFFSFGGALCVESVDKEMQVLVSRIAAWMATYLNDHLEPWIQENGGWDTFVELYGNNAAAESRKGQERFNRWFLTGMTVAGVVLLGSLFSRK
# EBV gp42 block: blocks Epstein-Barr virus glycoprotein 42 binding; AID 1085; inhibition, % (tested at 21.74 µM); Q1HVG2; Fluorescence polarization binding assay, mP read-out; actives 0.42% (n = 220,000); in the data active means inhibition above about 50%
# Target sequence (Q1HVG2 whole entry, looked up): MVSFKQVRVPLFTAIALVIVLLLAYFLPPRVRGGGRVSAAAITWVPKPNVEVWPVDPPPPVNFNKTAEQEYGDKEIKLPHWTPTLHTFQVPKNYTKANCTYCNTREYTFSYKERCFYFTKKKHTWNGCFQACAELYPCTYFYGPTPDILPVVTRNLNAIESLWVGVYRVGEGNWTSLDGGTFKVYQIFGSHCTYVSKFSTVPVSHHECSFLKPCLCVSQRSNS
# GLD-1 TGE inh: GLD-1-TGE RNA interaction inhibition (C. elegans) | Q17339 | purified GLD-1 + fluorescein TGE RNA, fluorescence polarization | inhibition, % at 5.96 µM | actives 0.44% (n = 320,000);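 active means percent inhibition above a per-plate cutoff, the plate mean of test compounds plus 3 SD, cut at about 30% in these data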;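 further: 0% = DMSO wells with GLD-1 and probe and 100% = wells lacking GLD-1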
# MCL1-BIM inh: inhibitors of human MCL1 binding to BIM-BH3 peptide | Q07820 | inhibition, % at 10.9 µM | actives 0.68% (n = 320,000) | GST-MCL1 / FITC-Bim-BH3 fluorescence polarization;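 active means inhibition above the mean inhibition of all tested compounds plus 3 SD, set per campaign, cut at about 40% in these data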;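 further: 0% = DMSO wells and 100% = unlabeled Bim-BH3 peptide control; higher means more loss of mP so more displacement of Bim peptide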
# MEX-5 binding: C. elegans MEX-5 TCR-2 RNA binding activity; Q9XUB2; MEX-5/FITC-TCR2 RNA binding, fluorescence polarization; stronger effect = lower value; activity score (negative = inhibition of binding), % at 10 µM; actives 0.38% (n = 300,000);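 active means inhibition past about -25% in most replicates, and total fluorescence under double the plate's negative control median, limit read from the data; inconclusive means replicates evenly split on the limit, or fluorescence at least double controls; inactive means too little inhibition in most replicates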;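 further: 0% = DMSO and -100% = 5 µM competing unlabeled TCR2 RNA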
# Active calls of the source: *; ? = inconclusive; . = no result given; ! = not active in a repeat.
SMILES,BCLXL inh,EBV gp42 block,GLD-1 TGE inh,MCL1-BIM inh,MEX-5 binding
CSc1nc(N)c(N=Nc2ccc([As](=O)(O)O)cc2)c(=O)[nH]1,10,-14,-2,8,-34*
COc1ccc(/C=C/C(=O)c2c(O)n(CCC3=CCCCC3)c(=O)[nH]c2=O)cc1OC,-2,-83,-2,-2,-47*
Clc1ccc(CCC(Cn2ccnc2)Sc2c(Cl)cccc2Cl)cc1 (centres undefined),-3,.,-3,-6,.
C=C1[C@H]2CC[C@H]3[C@]4(C)C[C@H](O[C@@H]5OC(CO)[C@@H](OSOOO)[C@H](OS(=O)(=O)O)[C@H]5OC(=O)CC(C)C)C[C@@H](C(=O)O)[C@H]4CC[C@]3(C2)[C@H]1O (some centres undefined),.,.,0,.,.
CN1C(=O)NC(=O)/C(=C/c2ccc([N+](=O)[O-])s2)C1=O,14,-5,11,18,-11
CCc1cc2c(N3CCN(C)CC3)ncnc2s1,4,-13,-2,-3,0
C[C@]12CCC(=O)C[C@H]1CC[C@@H]1[C@@H]2CC[C@]2(C)C(=O)CC[C@@H]12,.,.,-1,.,.
CN1CCN(c2ncnc3c2cnn3C)CC1,39*,-12,11,30,.
Clc1cc(Cl)c(-c2cc(Cl)c(Cl)cc2Cl)cc1Cl,-2,.,-5,5,.
COC(=O)C1=C(c2ccc(F)cc2F)C[C@@H]2CC[C@H]1N2C(=O)NCc1ccc(F)cc1,-3,.,4,0,.
CCOC(=O)c1c(/N=C/C2C(=O)NC(=S)NC2=O)sc2c1CCC2,-92,-96,-192,-85,-31*
O=c1[nH]c(=O)n(-c2ccccc2F)c(O)c1/C=C1\C=Nc2ccccc21,-23,.,-25,-47,5
O=C1NC(=O)N(Cc2ccccc2)C(=O)/C1=C\c1ccco1,-13,-2,-31,-2,-30*
CN1C(=O)NC(=O)/C(=C\c2ccc([N+](=O)[O-])o2)C1=O,39*,-4,23,39,-61*
COc1ccc(N=Cc2c(O)n(CC3CCCO3)c(=O)[nH]c2=O)cc1 (centres undefined),5,-5,-1,4,-4
OC1/C(=C/c2ccccc2F)N2CCC1CC2 (centres undefined),9,-22,2,2,0
O=C1NC(=O)N(c2ccccc2)C(=O)/C1=C\c1ccc([N+](=O)[O-])o1,36*,-12,12,42*,-2
CCOC(=O)c1c(/N=C/C2C(=O)NC(=S)NC2=O)sc(C)c1C,-4,-57,-13,-14,?
NS(=O)(=O)c1ccc(-c2ccc(C=C3C(=O)NC(=S)NC3=O)o2)cc1,-16,.,-5,-26,-49*
O=c1[nH]c(=O)n(-c2cccc(Cl)c2)c(O)c1/C=N/c1ccccn1,-14,-19,-13,-18,-29*
Cc1cc(C=C2C(=O)NC(=S)NC2=O)c(C)n1-c1ccc2c(c1)OCO2,0,61*,-12,-10,-12
Cc1ncc2n1-c1ccc(Cl)cc1C(c1ccccc1F)=NC2,.,.,-1,.,.
N=Cc1c(O)n(-c2cccc(Cl)c2)c(=O)[nH]c1=O,-8,-16,6,-4,1
C[C@]12CCC3C(CC[C@H]4C[C@H](O)CC[C@]34C)C1CCC2=O (some centres undefined),.,.,2,.,.
COc1ccc(OC)c(N2C(=O)NC(=O)/C(=C\c3ccc([N+](=O)[O-])s3)C2=O)c1,22,-9,0,32,-40*
SMILES,BCLXL inh,EBV gp42 block,GLD-1 TGE inh,MCL1-BIM inh,MEX-5 binding
C=C(C)[C@@]12OC3(c4ccccc4)O[C@@H]1C1[C@@H]4O[C@]4(CO)[C@@H](O)[C@]4(O)C(=O)C(C)=C[C@H]4[C@@]1(O3)[C@H](C)[C@H]2OC(=O)/C=C/C=C/c1ccccc1 (some centres undefined),0,.,2,0,1
COC(=O)C1=C(c2ccc(C(C)=O)cc2)C[C@@H]2CC[C@H]1N2C(=O)NC(C)C,3,.,1,1,.
O=c1[nH]c(=O)n(-c2ccc(F)cc2)c(O)c1/C=C1\C=Nc2ccccc21,18,.,-19,-11,-37*
CC/C(=C\C=C\[C@@H]1C=C[C@@H]2CCC[C@H]2[C@@H]1C(=O)c1ccc[nH]1)[C@@H]1O[C@@H]([C@@H](C)C(=O)O)CC[C@@H]1C,34*,-1,14,32,?
COc1cc2c(cc1O)C[C@H]1c3c(cc(O)c(OC)c3-2)CCN1C,13,.,8,10,.
CCCn1cc2c3c(cccc31)C1CC(C)CN(C)C1C2 (centres undefined),.,20,.,.,-27*
CC(=O)OC1C=CC2[C@H]3Cc4ccc(O)c5c4[C@@]2(CCN3C)C1O5 (some centres undefined),.,.,1,.,.
CC(=O)O[C@H]1CC[C@@]2(C)C(=CC(=O)C3C2CC[C@@]2(C)C3C[C@H](OC(C)=O)[C@@H]2OC(C)=O)C1 (some centres undefined),.,.,-3,.,.
COc1cccc(C2(O)CCN(CC(=O)Nc3nc(C)cs3)CC2)c1,9,-5,-7,8,-51*
COc1ccc(Cn2c(O)c(C=Nc3c(C)n(C)n(-c4ccccc4)c3=O)c(=O)[nH]c2=O)cc1,-4,-23,-10,-6,3
CN1C(=O)NC(=O)/C(=C/c2ccc([N+](=O)[O-])o2)C1=O,30*,-9,5,27,-43*
Cc1cc(C=C2C(=O)NC(=O)NC2=O)c(C)n1-c1ccc2c(c1)OCO2,3,1,-4,-8,-7
COc1ccc(C(c2ccc(OC)cc2)C(Cl)(Cl)Cl)cc1,5,.,2,-10,.
O=c1[nH]c(=O)n(CC2CCCO2)c(O)c1/C=C1\C=Nc2ccccc21 (centres undefined),-14,-21,-18,-23,-36*!
Cn1c(O)c(/C=C/C=Nc2ccccc2)c(=O)n(C)c1=S,55*,-10,-61,-25,-1
CN(C)c1ccc(N=Cc2c(O)n(CCC3=CCCCC3)c(=O)[nH]c2=O)cc1,7,-85,-2,7,-63*
COC(=O)C1=C(c2c(C)noc2C)C[C@@H]2CC[C@H]1N2C(=O)NCc1ccc(C(F)(F)F)cc1,4,.,4,6,.
CCN(CC)C(=O)c1ccc2c(c1)C1C=CCC1C(C(=O)O)N2 (centres undefined),.,.,.,.,-56*
CCN(CC)C(=O)Cn1cc(C=C2C(=O)N(C)C(=O)N(C)C2=O)c2ccccc21,2,.,-2,-5,?
CN(C)[C@@H]1C(=O)C(C(N)=O)=C(O)[C@@]2(O)C(=O)C3=C(O)c4c(O)cccc4[C@@](C)(O)[C@H]3C[C@@H]12,43*,.,14,90*,-59*
Cc1cc(C)cc(-n2c(O)c(C=Nc3ccc(N4CCOCC4)cc3)c(=O)[nH]c2=S)c1,-17,58*,-6,-27,-52*
COC(=O)Cn1cc(C=C2C(=O)N(C)C(=O)N(C)C2=O)c2ccccc21,-5,.,-9,-14,-80*
O=c1[nH]c(=O)n(Cc2ccccc2)c(O)c1/C=C1\C=Nc2ccccc21,-27,90*,-39,-47,?
